Data published in PubChem BioAssay (Tox21).
Records with an inconclusive call do not appear. More than one record can exist for a structure, and the calls need not agree. Activity calls are given as the source filed them. Unless noted, the call rests on the fitted dose curve; in most records, active means well fitted curve in the direction sought with a large enough effect in the repeat runs; inconclusive means weak or mixed curves; inactive means no such curve, though single readings can be large; an effect the other way counts as inactive or inconclusive.

Tests used:
[1] = qHTS assay to identify small molecule agonists of the peroxisome proliferator-activated receptor delta (PPARd) signaling pathway - cell viability counter screen (AID 743211); further: nearly all actives have a fitted effect of over 55% in size; further: potency means the concentration at half of the fitted maximal effect
In short: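 Viability was measured as CellTiter-Glo luminescence (30 min, room temperature) in the same wells as the beta-lactamase readout. GeneBLAzer PPARd UAS-bla HEK293H cells received compound after 5 h plating and were incubated 17 h at 37 C.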

[2] = target: Peroxisome proliferator-activated receptor delta (Homo sapiens) (UniProt Q03181); assay: qHTS assay to identify small molecule agonists of the peroxisome proliferator-activated receptor delta (PPARd) signaling pathway (AID 743212; calls by dose curve)
Peroxisome proliferator-activated receptor delta (Homo sapiens), sequence (Q03181 whole entry, looked up): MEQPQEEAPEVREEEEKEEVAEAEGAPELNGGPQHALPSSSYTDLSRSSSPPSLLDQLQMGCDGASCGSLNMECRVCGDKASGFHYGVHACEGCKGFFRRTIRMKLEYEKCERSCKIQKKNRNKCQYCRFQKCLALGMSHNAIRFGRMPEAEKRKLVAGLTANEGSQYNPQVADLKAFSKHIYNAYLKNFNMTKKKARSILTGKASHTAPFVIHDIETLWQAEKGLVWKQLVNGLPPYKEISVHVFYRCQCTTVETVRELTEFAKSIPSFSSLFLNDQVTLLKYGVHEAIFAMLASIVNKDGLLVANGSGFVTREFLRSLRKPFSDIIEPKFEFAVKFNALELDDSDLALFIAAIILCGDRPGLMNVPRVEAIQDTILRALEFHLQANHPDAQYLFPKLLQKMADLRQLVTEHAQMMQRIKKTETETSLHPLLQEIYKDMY
In short: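 GeneBLAzer PPARd UAS-bla HEK293H cells (beta-lactamase reporter under UAS control), plated and rested 5 h at 37 C, then exposed to compounds in DMSO at 37 C; LiveBLAzer B/G FRET substrate added, 2 h room temperature, fluorescence read.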

[3] = qHTS assay to identify small molecule antagonists of the peroxisome proliferator-activated receptor delta (PPARd) signaling pathway - cell viability counter screen (AID 743213); further: nearly all actives have a fitted effect of over 50% in size
In short: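 PPARd-bla HEK293H cells (3000/well) got compound plus 300 nM L165041 agonist for 17 h at 37 C. Viability in the same wells came from CellTiter-Glo luminescence after 30 min at room temperature.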

[4] = target: Peroxisome proliferator-activated receptor delta (Homo sapiens) (UniProt Q03181); assay: qHTS assay to identify small molecule antagonists of the peroxisome proliferator-activated receptor delta (PPARd) signaling pathway (AID 743215; active means well fitted inhibition curve with a large enough effect in the signal ratio in the repeat runs, not every such curve was filed as active; the % refers to the signal ratio;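 further: cells stimulated with agonist L165041 at 300 nM final during compound exposure; series mostly up to about 62 µM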)
In short: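 PPARd-bla HEK293H cells (UAS-bla reporter) preincubated 5 h, then given compound plus 300 nM final L165041 agonist for 17 h at 37 C. Beta-lactamase activity read by LiveBLAzer B/G FRET substrate fluorescence after 2 h at room temperature.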

[5] = target: Bile acid receptor (Homo sapiens) (UniProt Q96RI1); assay: qHTS assay to identify small molecule antagonists of the farnesoid-X-receptor (FXR) signaling pathway (AID 743217; active means well fitted inhibition curve with a large enough effect in the signal ratio in the repeat runs, not every such curve was filed as active; the % refers to the signal ratio)
Bile acid receptor (Homo sapiens), sequence (Q96RI1 whole entry, looked up): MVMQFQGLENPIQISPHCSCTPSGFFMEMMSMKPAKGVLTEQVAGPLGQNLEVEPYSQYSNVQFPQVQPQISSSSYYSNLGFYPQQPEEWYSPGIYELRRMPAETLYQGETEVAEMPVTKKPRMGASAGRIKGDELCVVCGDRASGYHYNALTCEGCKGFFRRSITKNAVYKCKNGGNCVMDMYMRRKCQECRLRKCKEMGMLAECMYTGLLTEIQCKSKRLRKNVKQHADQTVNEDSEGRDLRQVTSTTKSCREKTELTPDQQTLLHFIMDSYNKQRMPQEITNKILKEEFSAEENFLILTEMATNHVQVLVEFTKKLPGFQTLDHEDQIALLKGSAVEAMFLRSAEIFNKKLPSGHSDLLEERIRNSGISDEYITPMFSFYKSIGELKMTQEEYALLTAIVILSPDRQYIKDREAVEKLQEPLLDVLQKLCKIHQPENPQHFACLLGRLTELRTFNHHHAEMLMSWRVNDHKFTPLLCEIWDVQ
In short: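 FXR-UAS-bla HEK 293T cells (beta-lactamase reporter) given compound plus chenodeoxycholic acid (50 uM final), 16 h at 37C. LiveBLAzer B/G FRET substrate added for 2 h at room temperature; fluorescence read.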

[6] = qHTS assay to identify small molecule agonists of the farnesoid-X-receptor (FXR) signaling pathway - cell viability counter screen (AID 743218); further: nearly all actives have a fitted effect of over 45% in size
In short: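 FXR-UAS-bla HEK 293T cells exposed to compounds for 16 h at 37C. Cytotoxicity read in the same wells by CellTiter-Glo luminescence after 30 min at room temperature, following the beta-lactamase FRET read.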

[7] = target: Bile acid receptor (Homo sapiens) (UniProt Q96RI1); assay: qHTS assay to identify small molecule agonists of the farnesoid-X-receptor (FXR) signaling pathway (AID 743220; active means well fitted activation curve with a large enough effect in the signal ratio in the repeat runs, not every such curve was filed as active; the % refers to the signal ratio)
In short: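 Beta-lactamase reporter under UAS control in GeneBLAzer FXR HEK 293T cells (5000/well) measured with LiveBLAzer FRET substrate after 2 h at room temperature. Compound exposure lasted 16 h at 37C.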

[8] = qHTS assay to identify small molecule antagonists of the farnesoid-X-receptor (FXR) signaling pathway - cell viability counter screen (AID 743221; active means well fitted cell-killing curve with a large enough effect in the repeat runs, not every such curve was filed as active; further: nearly all actives have a fitted effect of over 50% in size)
In short: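 Cytotoxicity counter screen run in the FXR-bla reporter wells: HEK 293T cells exposed to compound with 50 uM (final) chenodeoxycholic acid for 16 h, 37 C, then viability measured by CellTiter-Glo luminescence after 30 min, room temperature.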

[9] = target: Vitamin D3 receptor (Homo sapiens) (UniProt P11473); assay: qHTS assay to identify small molecule agonists of the vitamin D receptor (VDR) signaling pathway (AID 743222; calls by dose curve)
Vitamin D3 receptor (Homo sapiens), sequence (P11473 whole entry, looked up): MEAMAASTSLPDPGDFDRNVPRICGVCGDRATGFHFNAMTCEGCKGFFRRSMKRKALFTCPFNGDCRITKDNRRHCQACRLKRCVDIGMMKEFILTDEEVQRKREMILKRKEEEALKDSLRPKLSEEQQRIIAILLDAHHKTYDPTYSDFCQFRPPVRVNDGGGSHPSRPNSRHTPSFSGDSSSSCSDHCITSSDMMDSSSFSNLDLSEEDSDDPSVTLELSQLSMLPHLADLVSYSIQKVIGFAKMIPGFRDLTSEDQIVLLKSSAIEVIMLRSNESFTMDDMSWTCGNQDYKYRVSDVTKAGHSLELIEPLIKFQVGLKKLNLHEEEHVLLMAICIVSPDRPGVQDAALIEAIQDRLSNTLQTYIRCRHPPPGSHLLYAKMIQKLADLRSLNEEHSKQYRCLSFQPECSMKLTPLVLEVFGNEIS
In short: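 VDR-bla cells plated 4 h at 37 C, then exposed to compounds for 16 h at 37 C. Beta-lactamase reporter activity measured by fluorescence after 2 h room-temperature loading with LiveBLAzer B/G FRET substrate.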

[10] = target: Vitamin D3 receptor (Homo sapiens) (UniProt P11473); assay: qHTS assay to identify small molecule antagonists of the vitamin D receptor (VDR) signaling pathway (AID 743223; active means well fitted inhibition curve with a large enough effect in the signal ratio in the repeat runs, not every such curve was filed as active; the % refers to the signal ratio)
In short: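 Antagonist mode: compound added to VDR-bla cells alongside agonist 1alpha,25-dihydroxyvitamin D3 (3 nM final), incubation 16 h at 37C. Read-out is LiveBLAzer FRET fluorescence, 2 h at room temperature.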
On the % scale 0 is the no-effect control and ±100 the full control effect.

C1OCOCO1
inactive: Potency [1] | outcome [2] | Potency [3] | Potency [4] | outcome [5] | Potency [6] | outcome [7] | Potency [8]

CC(=O)CC(C)C
inactive: Potency [1] | outcome [2] | Potency [3] | Potency [4] | outcome [5] | Potency [6] | outcome [7] | Potency [8] | outcome [9] | outcome [10]

COC(=O)C1=C(C)NC(C)=C(C(=O)OC)C1c1ccccc1[N+](=O)[O-]
49 µM (active) and inactive: Potency [1]
inactive: outcome [2] | Potency [3] | Potency [4] | outcome [5] | Potency [6] | outcome [7] | Potency [8] | outcome [9] | outcome [10]

COC(=O)c1cc(C(=O)OC)cc(S(=O)(=O)O)c1
inactive: Potency [1] | outcome [2] | Potency [3] | Potency [4] | outcome [5] | Potency [6] | outcome [7] | Potency [8] | outcome [9] | outcome [10]

COC(=O)CCSCCC(=O)OC
inactive: Potency [1] | outcome [2] | Potency [3] | Potency [4] | outcome [5] | outcome [7] | Potency [8]

COc1c(N2C[C@@H]3CCCN[C@@H]3C2)c(F)cc2c(=O)c(C(=O)O)cn(C3CC3)c12
inactive: Potency [1] | outcome [2] | Potency [3] | Potency [4] | outcome [5] | Potency [6] | outcome [7]

N=C(N)c1ccc2cc(OC(=O)c3ccc(N=C(N)N)cc3)ccc2c1
inactive: Potency [1] | outcome [2] | Potency [3] | Potency [4] | outcome [5] | Potency [6] | outcome [7] | Potency [8] | outcome [9] | outcome [10]

NC(CSCC(=O)O)C(=O)O (configuration not stated)
inactive: Potency [1] | outcome [2] | Potency [3] | Potency [4] | outcome [5] | outcome [7] | outcome [9] | outcome [10]

O=[N+]([O-])c1ccc(F)cc1F
inactive: Potency [1] | outcome [2] | Potency [3] | Potency [4] | Potency [6] | Potency [8] | outcome [9] | outcome [10]

CCN(CC)CCNC(=O)c1cc(S(C)(=O)=O)ccc1OC
inactive: Potency [1] | outcome [2] | Potency [3] | Potency [4] | Potency [6] | Potency [8]

O=c1cc(CO)occ1O
inactive: Potency [1] | outcome [2] | Potency [3] | Potency [4] | Potency [6] | Potency [8] | outcome [9] | outcome [10]

ClC(Cl)(Br)Br
inactive: Potency [1] | outcome [2] | Potency [3] | Potency [4] | Potency [6] | Potency [8] | outcome [9] | outcome [10]

CCCCCCCCS(=O)(=O)Cl
inactive: Potency [1] | outcome [2] | Potency [3] | Potency [4] | Potency [6] | Potency [8] | outcome [9] | outcome [10]

CC(=O)OC/C=C(\C)CC/C=C(\C)CCC=C(C)C
inactive: Potency [1] | outcome [2] | Potency [3] | Potency [4] | Potency [6] | Potency [8] | outcome [9]

CC1(C)C(O)C(C)(C)C1O (configuration not stated)
inactive: Potency [1] | outcome [2] | Potency [3] | Potency [4] | Potency [6] | Potency [8] | outcome [9] | outcome [10]

CCCN(CCC)CCc1cccc2c1CC(=O)N2
inactive: Potency [1] | outcome [2] | Potency [3] | Potency [4] | Potency [6] | Potency [8]

CCc1nccnc1CC
inactive: Potency [1] | outcome [2] | Potency [3] | Potency [4] | Potency [6] | Potency [8] | outcome [9] | outcome [10]

CC(C)(CC(=O)O)C(=O)O
inactive: Potency [1] | outcome [2] | Potency [3] | Potency [4] | Potency [6] | Potency [8] | outcome [9] | outcome [10]

CC/C=C\CC/C=C/C(OCC)OCC
inactive: Potency [1] | outcome [2] | Potency [3] | Potency [4] | Potency [6] | Potency [8]

C[C@@H]1CCN(C(=O)[C@H](CCCN=C(N)N)NS(=O)(=O)c2cccc3c2NC[C@H](C)C3)[C@@H](C(=O)O)C1
inactive: Potency [1] | outcome [2] | Potency [3] | Potency [4] | Potency [6] | Potency [8]

OC[C@]1(O)OC[C@@H](O)[C@H](O)[C@@H]1O
inactive: Potency [1] | outcome [2] | Potency [3] | Potency [4] | Potency [6] | Potency [8] | outcome [9] | outcome [10]

COC(=O)c1ccc(C)cc1C1=NC(C)(C(C)C)C(=O)N1 (configuration not stated)
inactive: Potency [1] | outcome [2] | Potency [3] | Potency [4] | Potency [6] | Potency [8] | outcome [9]

CN(C(=O)c1c(O)c2ccccc2n(C)c1=O)c1ccccc1
inactive: Potency [1] | outcome [2] | Potency [3] | Potency [4] | Potency [6] | Potency [8] | outcome [9] | outcome [10]

Cc1cccc(C)c1NC(=O)C(C)N (configuration not stated)
inactive: Potency [1] | outcome [2] | Potency [3] | Potency [4] | Potency [6] | outcome [9] | outcome [10]

CO[Si](CCCOCC1CO1)(OC)OC (configuration not stated)
inactive: Potency [1] | outcome [2] | Potency [3] | Potency [4] | Potency [6] | outcome [7] | Potency [8] | outcome [9]

O=C(O)COc1nn(Cc2ccccc2)c2ccccc12
inactive: Potency [1] | outcome [2] | Potency [3] | Potency [4] | Potency [6]

CCCCCCCCCCCCCC=O
inactive: activity change, negative = cytotoxicity [1] 7.31% [at 5.95 µM] | activation [2] 0.125% [at 5.95 µM] | viability change, negative = cytotoxic [3] -6.97% [at 6.26 µM] | ratio activity, negative = inhibition [4] -0.712% [at 6.26 µM] | viability change, negative = cytotoxic [6] 0% [at 5.95 µM] | activity change, negative = cytotoxicity [8] -2.35% [at 5.95 µM]

Cc1cnc(NS(=O)(=O)c2ccc(N)cc2)nc1
inactive: Potency [1] | outcome [2] | Potency [3] | Potency [4] | Potency [6] | Potency [8] | outcome [9] | outcome [10]

CCCCCOC(=O)CCCCC
inactive: Potency [1] | outcome [2] | Potency [3] | Potency [4] | Potency [6] | Potency [8] | outcome [9] | outcome [10]
